From PubChem BioAssay (NCATS)
Records with an inconclusive call do not appear. Calls of active or inactive are those of the source. Calls follow the shape of the dose curve; as a rule, active = well fitted curve in the direction sought with a large enough effect; inconclusive = small, poorly fitted or top-dose-only effect, or another doubt; inactive = no such curve, though single readings can be large; an effect the other way counts as inactive or inconclusive.

Tests used:
[1] = qHTS for Inhibitors of Plasmodium falciparum (DD2) proliferation (AID 504314);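 also: parasite DNA measured by SYBR Green fluorescence after red cell lysis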
Outline: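 Erythrocytes infected with P. falciparum Dd2 (0.3% parasitemia, 2.5% hematocrit) exposed to compound 72 h at 37C, 5% CO2. Parasite DNA quantified by SYBR Green fluorescence after saponin/Triton lysis overnight; normalized to 0.29 uM artemisinin and DMSO.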

[2] = qHTS for Inhibitors of Plasmodium falciparum (7G8) proliferation (AID 504316); also: series mostly up to about 6.7 µM; nearly all actives have a fitted effect of over 65% in size
Outline: (§1)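 Erythrocytes infected with P. falciparum line (0.3% parasitemia, 2.5% hematocrit final) incubated with compounds 72 h at 37 °C, 5% CO2; SYBR Green lysis buffer added, fluorescence read next day. Normalized to 0.29 uM artemisinin and DMSO.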

[3] = qHTS for Inhibitors of Plasmodium falciparum (HB3) proliferation (AID 504318); also: nearly all actives have a fitted effect of over 60% in size
Outline: as §1

[4] = qHTS for Inhibitors of Plasmodium falciparum (CP250) proliferation (AID 504320)
Outline: as §1

Measured: Potency

COC(=O)C1=C(C)N(Cc2ccccc2)C(=O)N[C@H]1CCc1ccccc1
inactive: all assays above

COCCN1C(=O)N[C@@H](c2cccs2)C(C(C)=O)=C1C
inactive: all assays above
